Measurements reported in paper PMC7862700, “An all-to-all approach to the identification of sequence-specific readers for epigenetic DNA modifications on cytosine”.

Columns and labels:
Assay in all cases: DAPPL (digital affinity profiling via proximity ligation, sequencing); 10 mM Tris-HCl pH 7.5, 50 mM NaCl, 1 mM DTT, 4% glycerol, room temperature, 30 min; GST-TFs on glutathione beads, 16-mer random dsDNA library, 0.1% formaldehyde crosslink after washing; high values mean tight binding
FLI1 = molecular target: T1, FLI1 (Homo sapiens, UniProt Q01543 1-452); settings: protein: recombinant; tags: N-terminal GST; dsDNA, one strand shown
T1 sequence: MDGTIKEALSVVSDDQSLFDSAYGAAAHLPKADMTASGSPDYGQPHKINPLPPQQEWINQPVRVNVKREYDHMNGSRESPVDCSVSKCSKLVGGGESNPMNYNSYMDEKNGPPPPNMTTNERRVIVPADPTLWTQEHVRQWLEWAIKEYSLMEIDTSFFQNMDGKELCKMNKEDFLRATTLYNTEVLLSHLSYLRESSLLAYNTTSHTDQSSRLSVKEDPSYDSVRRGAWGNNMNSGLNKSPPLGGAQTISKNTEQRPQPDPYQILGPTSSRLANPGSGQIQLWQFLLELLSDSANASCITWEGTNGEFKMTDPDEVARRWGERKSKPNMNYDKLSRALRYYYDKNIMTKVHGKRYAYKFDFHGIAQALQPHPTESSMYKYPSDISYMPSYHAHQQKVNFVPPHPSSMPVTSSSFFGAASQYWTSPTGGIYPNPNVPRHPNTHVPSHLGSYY
Summary of the method: (§1)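 Pools of DNA-barcoded human transcription factors, expressed in yeast as GST fusions on glutathione beads and combined with a tag-only sample, were incubated with 200 nmole of a 16-mer random double-stranded DNA library. Incubation took 30 min at room temperature in Tris/NaCl/DTT/glycerol buffer and was followed by washing, 0.1% formaldehyde crosslinking, proximity ligation (BsaI/T4 ligase, 1 h, 37 °C), PCR amplification and sequencing on an Illumina NextSeq500. Binding signal is the ratio of a hexamer's read frequency for a factor to its frequency for the tag-only sample.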

ELK1 = molecular target: T2, ELK1 (Homo sapiens, UniProt P19419 1-428); settings: protein: recombinant; tags: N-terminal GST; dsDNA, one strand shown
T2 sequence: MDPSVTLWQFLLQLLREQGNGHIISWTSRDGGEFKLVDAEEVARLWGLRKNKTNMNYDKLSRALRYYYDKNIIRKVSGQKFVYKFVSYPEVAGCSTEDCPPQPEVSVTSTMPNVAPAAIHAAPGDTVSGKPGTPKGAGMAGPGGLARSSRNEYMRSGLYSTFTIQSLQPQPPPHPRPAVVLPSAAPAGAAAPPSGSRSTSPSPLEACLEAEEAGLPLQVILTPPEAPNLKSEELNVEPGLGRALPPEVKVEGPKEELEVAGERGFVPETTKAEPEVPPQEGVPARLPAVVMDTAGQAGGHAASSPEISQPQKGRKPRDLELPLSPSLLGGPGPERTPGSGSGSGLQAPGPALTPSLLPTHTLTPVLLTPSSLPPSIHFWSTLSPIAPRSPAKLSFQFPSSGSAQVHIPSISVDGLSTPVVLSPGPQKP
Summary of the method: as §1

GABPA = molecular target: T3, GABPA (Homo sapiens, UniProt Q06546 1-454); settings: protein: recombinant; tags: N-terminal GST; dsDNA, one strand shown
T3 sequence: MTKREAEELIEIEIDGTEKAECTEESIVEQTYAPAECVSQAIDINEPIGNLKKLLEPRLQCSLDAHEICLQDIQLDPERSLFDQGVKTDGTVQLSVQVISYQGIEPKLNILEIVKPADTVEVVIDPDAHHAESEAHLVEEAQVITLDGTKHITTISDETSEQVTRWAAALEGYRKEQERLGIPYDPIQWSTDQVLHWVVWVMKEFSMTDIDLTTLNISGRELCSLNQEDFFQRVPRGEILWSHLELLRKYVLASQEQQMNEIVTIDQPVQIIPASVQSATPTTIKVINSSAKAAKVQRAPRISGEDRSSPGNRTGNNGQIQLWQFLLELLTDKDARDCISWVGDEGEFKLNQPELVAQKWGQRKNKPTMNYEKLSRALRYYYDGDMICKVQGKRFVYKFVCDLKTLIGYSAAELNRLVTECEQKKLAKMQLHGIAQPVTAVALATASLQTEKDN
Summary of the method: as §1

ERG = molecular target: T4, ERG (Homo sapiens, UniProt P11308 1-479); settings: protein: recombinant; tags: N-terminal GST; dsDNA, one strand shown
T4 sequence: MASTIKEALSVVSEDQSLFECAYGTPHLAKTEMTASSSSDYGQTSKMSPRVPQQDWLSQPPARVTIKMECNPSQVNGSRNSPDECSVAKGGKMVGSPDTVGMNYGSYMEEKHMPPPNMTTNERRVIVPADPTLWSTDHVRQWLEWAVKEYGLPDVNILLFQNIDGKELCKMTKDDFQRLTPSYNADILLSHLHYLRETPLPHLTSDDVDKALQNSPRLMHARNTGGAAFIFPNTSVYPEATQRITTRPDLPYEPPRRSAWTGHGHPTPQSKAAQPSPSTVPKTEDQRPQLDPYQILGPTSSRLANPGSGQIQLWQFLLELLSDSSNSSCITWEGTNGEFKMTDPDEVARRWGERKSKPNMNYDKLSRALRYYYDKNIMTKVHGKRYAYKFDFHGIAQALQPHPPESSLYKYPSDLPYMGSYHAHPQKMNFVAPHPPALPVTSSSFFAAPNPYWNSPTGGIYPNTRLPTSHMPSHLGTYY
Summary of the method: as §1

ELF1 = ELF1 (Homo sapiens, UniProt P32519 1-619); settings: protein: recombinant; tags: N-terminal GST; dsDNA, one strand shown
Summary of the method: as §1

EHF = molecular target: T5, EHF (Homo sapiens, UniProt Q9NZC4 1-300); settings: protein: recombinant; tags: N-terminal GST; dsDNA, one strand shown
T5 sequence: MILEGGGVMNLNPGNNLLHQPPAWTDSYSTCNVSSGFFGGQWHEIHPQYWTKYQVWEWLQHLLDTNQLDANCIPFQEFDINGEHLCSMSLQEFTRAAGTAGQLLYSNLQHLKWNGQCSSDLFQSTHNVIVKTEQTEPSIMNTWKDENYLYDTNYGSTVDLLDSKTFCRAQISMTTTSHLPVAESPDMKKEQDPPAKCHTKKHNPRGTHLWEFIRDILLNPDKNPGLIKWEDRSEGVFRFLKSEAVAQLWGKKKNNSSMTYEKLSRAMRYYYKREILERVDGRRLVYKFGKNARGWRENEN
Summary of the method: as §1

SPI1 = SPI1 (Homo sapiens, UniProt P17947 1-270); settings: protein: recombinant; tags: N-terminal GST; dsDNA, one strand shown
Summary of the method: as §1

SPIB = SPIB (Homo sapiens, UniProt Q01892 1-262); settings: protein: recombinant; tags: N-terminal GST; dsDNA, one strand shown
Summary of the method: as §1

ELK3 = molecular target: T6, ELK3 (Homo sapiens, UniProt P41970 1-407); settings: protein: recombinant; tags: N-terminal GST; dsDNA, one strand shown
T6 sequence: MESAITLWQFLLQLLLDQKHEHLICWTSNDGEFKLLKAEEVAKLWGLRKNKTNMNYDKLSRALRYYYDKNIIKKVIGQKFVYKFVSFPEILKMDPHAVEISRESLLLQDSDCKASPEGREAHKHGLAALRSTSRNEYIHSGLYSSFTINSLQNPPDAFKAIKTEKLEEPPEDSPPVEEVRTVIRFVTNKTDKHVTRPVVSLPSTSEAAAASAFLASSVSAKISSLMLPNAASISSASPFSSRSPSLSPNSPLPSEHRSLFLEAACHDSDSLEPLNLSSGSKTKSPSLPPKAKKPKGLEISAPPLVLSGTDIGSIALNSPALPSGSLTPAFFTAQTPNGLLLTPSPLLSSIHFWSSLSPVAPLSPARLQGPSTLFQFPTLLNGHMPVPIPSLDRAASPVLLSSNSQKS
Summary of the method: as §1

FEV = molecular target: T7, FEV (Homo sapiens, UniProt Q99581 1-238); settings: protein: recombinant; tags: N-terminal GST; dsDNA, one strand shown
T7 sequence: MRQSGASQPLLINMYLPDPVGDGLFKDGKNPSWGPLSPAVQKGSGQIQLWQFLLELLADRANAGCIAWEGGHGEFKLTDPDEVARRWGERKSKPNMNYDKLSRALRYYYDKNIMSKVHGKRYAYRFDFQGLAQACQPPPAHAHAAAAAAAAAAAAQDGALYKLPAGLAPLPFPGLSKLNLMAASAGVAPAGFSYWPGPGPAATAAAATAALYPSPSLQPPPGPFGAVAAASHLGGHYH
Summary of the method: as §1

ETV5 = ETV5 (Homo sapiens, UniProt P41161 1-510); settings: protein: recombinant; tags: N-terminal GST; dsDNA, one strand shown
Summary of the method: as §1

HSF1 = HSF1 (Homo sapiens, UniProt Q00613 1-529); settings: protein: recombinant; tags: N-terminal GST; chain copies: 3; dsDNA, one strand shown
Summary of the method: as §1

SPIC = molecular target: T8, SPIC (Homo sapiens, UniProt Q8N5J4 1-248); settings: protein: recombinant; tags: N-terminal GST; dsDNA, one strand shown
T8 sequence: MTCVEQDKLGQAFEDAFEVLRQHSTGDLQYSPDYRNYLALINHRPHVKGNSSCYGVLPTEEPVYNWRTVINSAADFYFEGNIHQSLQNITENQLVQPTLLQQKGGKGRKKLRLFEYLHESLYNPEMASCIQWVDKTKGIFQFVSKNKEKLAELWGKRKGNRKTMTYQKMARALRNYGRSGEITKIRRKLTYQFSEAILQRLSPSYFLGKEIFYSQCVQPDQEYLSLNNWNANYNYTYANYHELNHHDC
Summary of the method: as §1

ELF4 = ELF4 (Homo sapiens, UniProt Q99607 1-663); settings: protein: recombinant; tags: N-terminal GST; dsDNA, one strand shown
Summary of the method: as §1

ELK4 = molecular target: T9, ELK4 (Homo sapiens, UniProt P28324-2 1-405); settings: protein: recombinant; tags: N-terminal GST; dsDNA, one strand shown
T9 sequence: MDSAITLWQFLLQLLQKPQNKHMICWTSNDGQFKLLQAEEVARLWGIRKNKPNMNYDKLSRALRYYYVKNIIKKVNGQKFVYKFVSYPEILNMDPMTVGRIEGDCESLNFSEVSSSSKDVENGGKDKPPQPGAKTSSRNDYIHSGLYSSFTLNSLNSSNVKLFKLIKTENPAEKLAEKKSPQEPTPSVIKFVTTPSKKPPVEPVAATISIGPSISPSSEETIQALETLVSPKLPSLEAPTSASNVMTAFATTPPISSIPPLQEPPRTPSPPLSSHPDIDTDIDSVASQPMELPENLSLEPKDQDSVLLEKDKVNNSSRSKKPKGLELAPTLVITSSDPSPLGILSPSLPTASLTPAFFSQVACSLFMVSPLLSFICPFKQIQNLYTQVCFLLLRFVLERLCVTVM
Summary of the method: as §1

ETV2 = molecular target: T10, ETV2 (Homo sapiens, UniProt O00321 1-342); settings: protein: recombinant; tags: N-terminal GST; dsDNA, one strand shown
T10 sequence: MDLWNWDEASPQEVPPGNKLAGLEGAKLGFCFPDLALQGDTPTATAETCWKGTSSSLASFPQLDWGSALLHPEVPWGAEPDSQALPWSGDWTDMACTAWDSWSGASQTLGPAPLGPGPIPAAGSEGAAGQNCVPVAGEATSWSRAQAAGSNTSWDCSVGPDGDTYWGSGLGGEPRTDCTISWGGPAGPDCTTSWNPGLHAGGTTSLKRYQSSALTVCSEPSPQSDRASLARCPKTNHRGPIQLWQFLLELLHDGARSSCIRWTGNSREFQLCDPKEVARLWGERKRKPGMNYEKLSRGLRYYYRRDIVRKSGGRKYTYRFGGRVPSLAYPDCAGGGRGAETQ
Summary of the method: as §1

ELF3 = molecular target: T11, ELF3 (Homo sapiens, UniProt P78545 1-371); settings: protein: recombinant; tags: N-terminal GST; dsDNA, one strand shown
T11 sequence: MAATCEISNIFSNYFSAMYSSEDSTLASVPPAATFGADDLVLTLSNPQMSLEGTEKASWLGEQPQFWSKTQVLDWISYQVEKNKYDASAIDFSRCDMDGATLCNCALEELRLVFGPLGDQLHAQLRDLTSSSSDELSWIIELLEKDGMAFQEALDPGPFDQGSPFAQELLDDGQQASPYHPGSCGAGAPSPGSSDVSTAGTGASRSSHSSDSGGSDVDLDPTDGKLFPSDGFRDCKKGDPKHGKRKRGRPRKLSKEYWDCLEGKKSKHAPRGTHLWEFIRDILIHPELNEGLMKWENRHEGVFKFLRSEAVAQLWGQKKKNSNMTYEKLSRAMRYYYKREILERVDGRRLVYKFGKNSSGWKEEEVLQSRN
Summary of the method: as §1

CRX = CRX (Homo sapiens, UniProt O43186 1-299); settings: protein: recombinant; tags: N-terminal GST; dsDNA, one strand shown
Summary of the method: as §1

ETV1 = ETV1 (Homo sapiens, UniProt P50549 1-477); settings: protein: recombinant; tags: N-terminal GST; dsDNA, one strand shown
Summary of the method: as §1

Sequence of SPIB (Q01892 whole entry): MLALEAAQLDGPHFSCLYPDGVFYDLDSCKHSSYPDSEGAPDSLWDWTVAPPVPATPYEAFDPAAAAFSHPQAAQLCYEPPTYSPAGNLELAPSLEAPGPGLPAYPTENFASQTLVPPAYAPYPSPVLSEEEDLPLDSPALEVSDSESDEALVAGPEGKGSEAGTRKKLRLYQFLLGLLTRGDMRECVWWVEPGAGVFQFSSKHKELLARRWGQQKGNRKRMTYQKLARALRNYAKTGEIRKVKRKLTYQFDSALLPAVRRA
Sequence of HSF1 (Q00613 whole entry): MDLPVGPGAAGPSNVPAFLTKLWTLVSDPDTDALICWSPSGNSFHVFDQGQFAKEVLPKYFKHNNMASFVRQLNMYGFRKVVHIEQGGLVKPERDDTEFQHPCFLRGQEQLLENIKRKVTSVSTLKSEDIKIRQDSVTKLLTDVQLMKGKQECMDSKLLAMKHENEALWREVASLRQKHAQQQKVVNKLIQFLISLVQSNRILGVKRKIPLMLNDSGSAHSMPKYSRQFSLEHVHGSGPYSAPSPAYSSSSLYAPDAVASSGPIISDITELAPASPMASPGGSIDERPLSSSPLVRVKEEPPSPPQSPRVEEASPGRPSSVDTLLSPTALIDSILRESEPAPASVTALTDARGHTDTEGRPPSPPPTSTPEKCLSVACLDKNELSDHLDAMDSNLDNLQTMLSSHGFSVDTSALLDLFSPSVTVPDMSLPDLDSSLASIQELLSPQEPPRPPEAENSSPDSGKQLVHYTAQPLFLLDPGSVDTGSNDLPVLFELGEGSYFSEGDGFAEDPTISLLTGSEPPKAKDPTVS
Sequence of ETV5 (P41161 whole entry): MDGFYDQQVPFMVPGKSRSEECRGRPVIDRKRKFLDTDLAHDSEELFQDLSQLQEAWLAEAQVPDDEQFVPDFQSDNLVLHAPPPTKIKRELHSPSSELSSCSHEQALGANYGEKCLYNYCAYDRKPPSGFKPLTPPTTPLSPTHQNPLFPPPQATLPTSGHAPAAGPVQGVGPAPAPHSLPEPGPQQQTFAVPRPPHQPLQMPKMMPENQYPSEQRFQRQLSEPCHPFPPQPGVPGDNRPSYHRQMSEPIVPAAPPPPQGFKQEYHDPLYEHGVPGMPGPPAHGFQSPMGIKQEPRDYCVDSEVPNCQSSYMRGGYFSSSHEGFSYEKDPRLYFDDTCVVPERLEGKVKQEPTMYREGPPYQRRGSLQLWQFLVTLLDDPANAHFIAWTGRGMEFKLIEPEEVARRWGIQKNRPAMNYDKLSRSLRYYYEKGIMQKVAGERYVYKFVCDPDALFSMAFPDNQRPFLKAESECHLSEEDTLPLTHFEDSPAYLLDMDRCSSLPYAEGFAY
Sequence of CRX (O43186 whole entry): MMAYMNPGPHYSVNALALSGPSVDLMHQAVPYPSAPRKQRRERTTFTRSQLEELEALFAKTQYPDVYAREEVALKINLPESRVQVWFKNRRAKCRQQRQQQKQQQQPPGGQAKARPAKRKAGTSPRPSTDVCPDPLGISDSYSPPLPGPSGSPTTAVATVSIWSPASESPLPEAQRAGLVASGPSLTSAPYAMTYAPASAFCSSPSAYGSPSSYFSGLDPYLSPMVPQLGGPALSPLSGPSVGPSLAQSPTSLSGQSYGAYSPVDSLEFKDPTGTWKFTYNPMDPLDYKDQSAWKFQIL
Sequence of ETV1 (P50549 whole entry): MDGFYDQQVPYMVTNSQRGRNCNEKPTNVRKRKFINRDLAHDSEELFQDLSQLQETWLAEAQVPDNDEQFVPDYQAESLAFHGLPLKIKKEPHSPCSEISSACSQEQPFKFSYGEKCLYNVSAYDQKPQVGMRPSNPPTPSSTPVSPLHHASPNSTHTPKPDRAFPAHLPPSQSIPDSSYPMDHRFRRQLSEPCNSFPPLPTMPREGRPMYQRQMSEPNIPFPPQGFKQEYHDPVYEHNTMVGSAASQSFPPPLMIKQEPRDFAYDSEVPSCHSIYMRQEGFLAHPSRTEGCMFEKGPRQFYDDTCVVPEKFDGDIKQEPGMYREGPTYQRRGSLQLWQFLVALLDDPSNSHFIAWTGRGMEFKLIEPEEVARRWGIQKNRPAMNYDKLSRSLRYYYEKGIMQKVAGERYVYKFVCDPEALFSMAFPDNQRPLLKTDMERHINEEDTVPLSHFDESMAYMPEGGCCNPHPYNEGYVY
Sequence of ELF1 (P32519 whole entry): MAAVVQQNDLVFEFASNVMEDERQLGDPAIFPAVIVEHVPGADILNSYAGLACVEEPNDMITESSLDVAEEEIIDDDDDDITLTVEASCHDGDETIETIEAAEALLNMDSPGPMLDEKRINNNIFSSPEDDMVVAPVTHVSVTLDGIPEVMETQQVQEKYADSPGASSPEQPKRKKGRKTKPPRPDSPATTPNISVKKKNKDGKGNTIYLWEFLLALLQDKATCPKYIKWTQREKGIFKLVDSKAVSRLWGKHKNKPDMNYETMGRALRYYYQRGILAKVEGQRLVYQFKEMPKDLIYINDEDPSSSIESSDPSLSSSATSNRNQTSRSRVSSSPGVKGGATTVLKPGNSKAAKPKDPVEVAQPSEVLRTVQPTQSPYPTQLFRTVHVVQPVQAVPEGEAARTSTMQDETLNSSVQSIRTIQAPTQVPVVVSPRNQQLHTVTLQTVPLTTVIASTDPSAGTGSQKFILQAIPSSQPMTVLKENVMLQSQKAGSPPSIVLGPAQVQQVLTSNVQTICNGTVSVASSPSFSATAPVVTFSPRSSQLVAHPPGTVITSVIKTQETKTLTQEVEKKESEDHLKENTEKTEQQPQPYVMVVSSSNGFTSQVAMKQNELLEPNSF
Sequence of ELF4 (Q99607 whole entry): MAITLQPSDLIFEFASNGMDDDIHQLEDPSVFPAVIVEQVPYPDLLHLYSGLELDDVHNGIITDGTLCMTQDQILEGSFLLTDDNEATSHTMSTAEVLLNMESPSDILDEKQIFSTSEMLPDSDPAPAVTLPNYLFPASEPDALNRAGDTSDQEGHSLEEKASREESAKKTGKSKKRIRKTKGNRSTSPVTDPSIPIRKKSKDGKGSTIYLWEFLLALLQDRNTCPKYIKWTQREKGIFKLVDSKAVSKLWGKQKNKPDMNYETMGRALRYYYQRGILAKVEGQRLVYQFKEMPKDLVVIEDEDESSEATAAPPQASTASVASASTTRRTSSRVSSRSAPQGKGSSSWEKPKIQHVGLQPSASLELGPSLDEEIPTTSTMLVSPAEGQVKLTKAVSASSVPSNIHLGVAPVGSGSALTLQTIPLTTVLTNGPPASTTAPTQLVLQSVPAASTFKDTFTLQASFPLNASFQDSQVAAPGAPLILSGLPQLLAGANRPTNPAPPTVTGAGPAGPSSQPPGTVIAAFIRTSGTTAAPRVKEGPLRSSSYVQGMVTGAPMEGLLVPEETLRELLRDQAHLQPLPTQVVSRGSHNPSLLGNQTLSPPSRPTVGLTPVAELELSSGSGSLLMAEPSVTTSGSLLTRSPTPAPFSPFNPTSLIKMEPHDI

## CTACCG
FLI1
  binding signal: 1.44 fold enrichment (6-mer frequency, TF over GST control)
ELK1
  binding signal: 1.71 fold enrichment (6-mer frequency, TF over GST control)
GABPA
  binding signal: 1.58 fold enrichment (6-mer frequency, TF over GST control)
ERG
  binding signal: 1.5 fold enrichment (6-mer frequency, TF over GST control)
ELF1
  binding signal: 1.64 fold enrichment (6-mer frequency, TF over GST control)
EHF
  binding signal: 1.55 fold enrichment (6-mer frequency, TF over GST control)
SPI1
  binding signal: 1.52 fold enrichment (6-mer frequency, TF over GST control)
SPIB
  binding signal: 1.73 fold enrichment (6-mer frequency, TF over GST control)
ELK3
  binding signal: 1.57 fold enrichment (6-mer frequency, TF over GST control)
FEV
  binding signal: 1.7 fold enrichment (6-mer frequency, TF over GST control)
ETV5
  binding signal: 1.64 fold enrichment (6-mer frequency, TF over GST control)
HSF1
  binding signal: 1.16 fold enrichment (6-mer frequency, TF over GST control)
SPIC
  binding signal: 1.62 fold enrichment (6-mer frequency, TF over GST control)
ELF4
  binding signal: 1.59 fold enrichment (6-mer frequency, TF over GST control)
ELK4
  binding signal: 1.38 fold enrichment (6-mer frequency, TF over GST control)
ETV2
  binding signal: 1.47 fold enrichment (6-mer frequency, TF over GST control)
ELF3
  binding signal: 1.67 fold enrichment (6-mer frequency, TF over GST control)
CRX
  binding signal: 1.02 fold enrichment (6-mer frequency, TF over GST control)
ETV1
  binding signal: 1.62 fold enrichment (6-mer frequency, TF over GST control)
